Test [1] is described as follows: optical density shifts of acrAB sulA E. coli – strain DRC41, OD650, 48 h, E. coli filamentation inducer project, primary screen (AID 1152).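 Further: E. coli MC1000 strain DRC41 lacking acrAB efflux pump and sulA.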 The settings on record: higher = more signal, called active from +8 up or from −8 down.
A short description of test [2]: probe aLefty1 binding on compound microarray – biochemical, small-molecule microarray, 635/667 nm fluorescence, primary screen (AID 1153).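 Further: score merges spot fluorescence with signal-to-noise ratio from the scanned slide images.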 The settings on record: higher = more signal.
The nature of test [3]: plasmodial surface anion channel blockers, osmotic lysis – cell-based, P. falciparum Indochina, OD700, 1 h, primary screen (AID 1154). The settings on record: P. falciparum Indochina infected RBC osmotic lysis, higher = more signal, called active from +8 up or from −8 down.
Test [4] can be described thus: plasmodial surface anion channel blockers, osmotic lysis – cell-based, P. falciparum Indochina, OD700, 2 h, primary screen (AID 1155).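 Further: lysis reports solute entry through the parasite surface anion channel PSAC.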 The settings on record: P. falciparum Indochina infected erythrocytes, higher = more signal, called active from +8 up or from −8 down.
The nature of test [5]: changes in parasitized red cell lysis, either direction – P. falciparum Indochina, OD700, 3 h, PSAC antagonist project, primary screen (AID 1156). The settings on record: P. falciparum-infected erythrocytes, osmotic lysis, higher = more signal, called active from +8 up or from −8 down.
Test [6] is described as follows: plasmodial surface anion channel blockers, osmotic lysis – cell-based, P. falciparum Indochina, OD700, 18 h, primary screen (AID 1157). The conditions noted are these: P. falciparum Indochina infected erythrocytes, osmotic lysis OD700, 18 h; higher = more signal, called active from +8 up or from −8 down.
Test [7] in a line: S6 kinase pathway phospho-S6 level changes – cell-based, A549, cytoblot, luminescence, serum-stimulated, primary screen (AID 1158).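 Further: serum-stimulated A549 lung adenocarcinoma cells; signal is phosphorylated S6 detected by cytoblot immunostaining with HRP secondary.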 The settings on record: 5 h, higher = more signal.
The target in test [8] is NADPH oxidase 2 (Homo sapiens) (UniProt P04839). As to the kind of experiment: compounds shifting NOX2 Amplex Red fluorescence – cell-based, HEK293-NOX2, PMA-stimulated, NOX inhibitor project, primary screen (AID 1159). Further: test concentration not given here. The settings on record: 45 min, higher = more signal, called active from +8 up or from −8 down.
The target in test [9] is NADPH oxidase 4 (Homo sapiens) (UniProt Q9NPH5). As to the kind of experiment: compounds shifting NOX4 Amplex Red fluorescence – cell-based, HEK293-NOX4, tetracycline-induced, NOX inhibitor project, primary screen (AID 1160). The conditions noted are these: HEK293-NOX4, Amplex Red H2O2 fluorescence, 45 min; higher = more signal, called active from +8 up or from −8 down.
Test [10] addresses NADPH oxidase 5 (Homo sapiens) (UniProt Q96PH1). As to the kind of experiment: compounds shifting NOX5 Amplex Red fluorescence – cell-based, HEK293-NOX5, NOX inhibitor project, primary screen (AID 1161). The settings on record: HEK293-NOX5, ionomycin, 45 min, higher = more signal.

Calls of active or inactive are those of the source.

Sequence of NADPH oxidase 4 (Homo sapiens) (Q9NPH5 whole entry, looked up): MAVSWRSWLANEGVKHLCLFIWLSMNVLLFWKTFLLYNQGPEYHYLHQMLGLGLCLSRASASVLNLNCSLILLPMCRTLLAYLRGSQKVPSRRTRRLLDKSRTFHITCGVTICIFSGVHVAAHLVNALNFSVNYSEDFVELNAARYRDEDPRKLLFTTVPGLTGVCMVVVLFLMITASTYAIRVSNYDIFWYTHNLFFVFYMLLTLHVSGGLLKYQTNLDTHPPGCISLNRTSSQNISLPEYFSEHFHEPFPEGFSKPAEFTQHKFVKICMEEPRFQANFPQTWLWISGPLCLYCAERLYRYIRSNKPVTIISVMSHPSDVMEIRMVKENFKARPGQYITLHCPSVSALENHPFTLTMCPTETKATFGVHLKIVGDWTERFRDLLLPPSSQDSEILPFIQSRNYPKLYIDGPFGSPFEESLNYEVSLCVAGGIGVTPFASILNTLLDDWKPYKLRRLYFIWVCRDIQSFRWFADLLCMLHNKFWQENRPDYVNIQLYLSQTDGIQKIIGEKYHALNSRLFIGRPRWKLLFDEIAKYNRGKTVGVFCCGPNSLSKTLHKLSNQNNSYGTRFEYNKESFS
Sequence of NADPH oxidase 5 (Homo sapiens) (Q96PH1 whole entry, looked up): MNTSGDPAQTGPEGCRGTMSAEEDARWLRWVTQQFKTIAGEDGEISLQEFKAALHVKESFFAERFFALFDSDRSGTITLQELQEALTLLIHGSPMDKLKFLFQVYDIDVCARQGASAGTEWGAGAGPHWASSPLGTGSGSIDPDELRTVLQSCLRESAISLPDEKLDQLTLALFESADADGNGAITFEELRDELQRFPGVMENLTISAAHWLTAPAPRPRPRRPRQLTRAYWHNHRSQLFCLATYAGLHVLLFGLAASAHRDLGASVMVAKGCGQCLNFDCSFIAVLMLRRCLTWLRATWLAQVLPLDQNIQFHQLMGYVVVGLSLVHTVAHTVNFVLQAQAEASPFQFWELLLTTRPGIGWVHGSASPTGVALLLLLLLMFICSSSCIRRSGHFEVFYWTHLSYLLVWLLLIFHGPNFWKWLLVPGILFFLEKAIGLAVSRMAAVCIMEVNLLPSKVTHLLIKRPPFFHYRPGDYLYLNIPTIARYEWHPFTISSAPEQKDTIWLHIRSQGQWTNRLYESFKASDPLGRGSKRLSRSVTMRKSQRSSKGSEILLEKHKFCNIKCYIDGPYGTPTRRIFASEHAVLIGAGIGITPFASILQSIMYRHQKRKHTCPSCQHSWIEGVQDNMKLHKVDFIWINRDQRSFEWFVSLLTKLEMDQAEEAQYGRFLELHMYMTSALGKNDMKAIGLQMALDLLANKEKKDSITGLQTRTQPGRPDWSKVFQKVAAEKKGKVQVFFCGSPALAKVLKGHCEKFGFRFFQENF
Sequence of NADPH oxidase 2 (Homo sapiens) (P04839 whole entry, looked up): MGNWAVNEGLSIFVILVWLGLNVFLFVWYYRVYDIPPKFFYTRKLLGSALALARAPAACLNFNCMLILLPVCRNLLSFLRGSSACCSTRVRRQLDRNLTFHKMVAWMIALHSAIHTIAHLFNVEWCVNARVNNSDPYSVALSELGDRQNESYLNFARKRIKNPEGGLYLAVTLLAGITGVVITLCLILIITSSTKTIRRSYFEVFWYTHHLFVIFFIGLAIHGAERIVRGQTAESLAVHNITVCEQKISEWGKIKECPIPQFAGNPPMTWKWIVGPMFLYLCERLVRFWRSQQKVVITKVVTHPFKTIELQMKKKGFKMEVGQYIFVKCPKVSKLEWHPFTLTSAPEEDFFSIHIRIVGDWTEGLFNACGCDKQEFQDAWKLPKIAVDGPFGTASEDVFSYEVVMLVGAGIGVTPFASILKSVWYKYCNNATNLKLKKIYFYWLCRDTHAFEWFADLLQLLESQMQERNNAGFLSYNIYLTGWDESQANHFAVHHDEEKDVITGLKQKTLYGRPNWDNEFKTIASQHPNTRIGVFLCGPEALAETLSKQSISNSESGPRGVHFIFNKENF

On to `Cc1ccccc1C(O)C1C=CC2C(=O)N(C)C(=O)C2N1N(c1ccccc1)c1ccccc1` (stereo not given), for which the z-score in test [1] is -0.402 (inactive); in test [3], 3.21 (inactive); in test [4] it was 1.71 (inactive); in test [5], 0.625 (inactive); in [6] it was 1.25 (inactive); in test [7], -0.877. For the same molecule, the values for the z-score in test [8], in [9] and in [10] were 0.888 (inactive), 0.0569 (inactive) and -0.125, respectively. Besides, the composite z-score in test [2] was 0.998.
Regarding `CN(C)C(=O)C1N=C(c2ccc(OCCCO)cc2)N(c2ccccc2)O1` (stereo not given), the z-score in [1] is 0.975 (inactive); in [3], 18.3 (active); in test [4] it was 2.14 (inactive); in test [5], 0.0521 (inactive); in test [6], 0.325 (inactive); in test [7] it was 0.296. Moreover, the values for the z-score in test [8], in [9] and in test [10] were -4.12 (inactive), -0.509 (inactive) and -1.12, respectively. In [2], the composite z-score came to 0.0509.
Turning to `[N-]=[N+]=NCc1ccccc1C[C@]1(C(N)=O)N=C(c2ccc(OCCCO)cc2)O[C@H]1c1ccccc1`, the z-score in [1] was 1.06 (inactive); in [3] it was 21 (active); in test [4] it was 3.55 (inactive); in [5], 0.0533 (inactive); in test [6], 0.913 (inactive); in test [7] it was 0.349. Moreover, the z-score in [8] is -3.27 (inactive); in test [9], -0.839 (inactive); in [10] it was -1.95. Besides, the composite z-score in test [2] was -0.227.
As to `[N-]=[N+]=Nc1ccccc1[C@H]1OC(c2ccc(OCCCO)cc2)=N[C@@]1(Cc1ccccc1)C(=O)N1CCCCC1`, the z-score in test [1] was 0.546 (inactive); in test [3], 31.2 (active); in [4] it was 27.9 (active); in test [5] it was 2.35 (inactive); in [6] it was 8.26 (active); in test [7], 0.583. Also, the z-score in test [8] was -1.52 (inactive); in test [9], 0.804 (inactive); in test [10], 1.62. Further, the composite z-score in test [2] came to 0.51.
As to `[N-]=[N+]=Nc1ccccc1[C@H]1OC(c2ccc(OCCCO)cc2)=N[C@@]1(CCS(=O)(=O)c1ccccc1)C(=O)NCCN1CCOCC1`, the z-score in test [1] is -0.0631 (inactive); in [3] it was 28.9 (active); in test [4] it was 25.6 (active); in [5] it was 0.931 (inactive); in test [6], 1.8 (inactive); in [7], 0.468. For the same molecule, the results for the z-score in [8], in test [9] and in [10] were -2.18 (inactive), -0.233 (inactive) and -1.47, respectively. In test [2], this molecule came in with a composite z-score of 0.458.
Take `C=CCNC(=O)[C@H]1[C@@H]2C(=O)O[C@@H](c3ccccc3)[C@@H](c3ccccc3)N2[C@@H](c2ccc(O)cc2)[C@]12C(=O)N(C(=O)OCCOC)c1ccccc12`: the z-score is -0.0476 (inactive) in test [1]; 1.97 (inactive) in [3]; 0.481 (inactive) in [4]; 1.77 (inactive) in test [5]; 0.148 (inactive) in test [6]; -0.233 in [7]. Besides, the figures for the z-score in test [8], in test [9] and in test [10] were 0.974 (inactive), -0.168 (inactive) and 0.605, respectively. Moreover, in test [2], the composite z-score is -0.514.
As to `O=C1O[C@H](c2ccccc2)[C@H](c2ccccc2)N2[C@H]1[C@@H](C(=O)Nc1nc3ccccc3s1)[C@]1(C(=O)Nc3ccc(C#CCCO)cc31)[C@H]2c1ccc(O)cc1`, the z-score in test [1] was -0.742 (inactive); in test [3], 0.402 (inactive); in [4], 1.05 (inactive); in test [5], -5.42 (inactive); in test [6], 1.23 (inactive); in test [7], -0.263. Moreover, the z-score in test [8] was 1.08 (inactive); in test [9] it was 0.38 (inactive); in test [10] it was -0.901. In test [2], this molecule registered a composite z-score of 0.026.
Take `COCCOC(=O)N1C(=O)[C@@]2(c3ccccc31)[C@H](C(=O)N1CCN(c3ncccn3)CC1)[C@H]1C(=O)O[C@H](c3ccccc3)[C@H](c3ccccc3)N1[C@@H]2c1ccc(O)cc1`: the z-score is 0.81 (inactive) in [1]; 1.78 (inactive) in test [3]; 0.672 (inactive) in [4]; 0.481 (inactive) in [5]; 0.261 (inactive) in test [6]; 0.0481 in test [7]. Moreover, the z-score in test [8] is 1.25 (inactive); in [9], -0.0154 (inactive); in [10], 2.19. The same molecule had a composite z-score in test [2] of 0.0661.
Take `CCOc1cc(C(O)C2C=CC3C(=O)N(C)C(=O)C3N2Nc2ccccc2)ccc1O` (stereo not given): the z-score in test [1] was -0.353 (inactive); in test [3], 0.453 (inactive); in [4], 1.45 (inactive); in [5], 0.42 (inactive); in test [6], 1.42 (inactive); in test [7], -1.01. Also, the values for the z-score in test [8], in test [9] and in [10] were -1.4 (inactive), -1.94 (inactive) and -1.78, respectively. Also, the composite z-score in [2] stood at 0.0313.
Regarding `C[N+](C)(C)CCCCCCNC(=O)[C@H]1C[C@H]2C(=O)N[C@@H](Cc3ccccc3)C(=O)N2[C@H]1c1ccc(O)cc1`, the z-score in test [1] is 0.796 (inactive); in [3], 6.4 (inactive); in test [4], 1.3 (inactive); in [5] it was -0.194 (inactive); in test [6], 0.374 (inactive); in test [7] it was -0.0246. For the same molecule, the z-score in test [8] was 0.847 (inactive); in test [9], 1.13 (inactive); in [10], -0.0901. Moreover, in [2], the composite z-score is -0.0475.
Take `CC1=C([C@H](O)CCc2ccccc2)[C@H](CO)[C@@H]2C(=O)N(C)C(=O)[C@@H]2C1`: the z-score in test [1] was 1.13 (inactive); in test [3], 4.81 (inactive); in test [4] it was 0.403 (inactive); in test [5], -0.0722 (inactive); in [6], -0.0393 (inactive); in [7], -0.167. The z-score in test [8] is -1.36 (inactive); in [9], 0.412 (inactive); in [10], 0.0196. For the same molecule, the composite z-score in test [2] was determined as 0.184.
On to `COC(=O)c1c2oc(c1C(=O)OC)C(=O)N(C)Cc1cn(nn1)C[C@H](Cc1ccccc1)NC(=O)N[C@H](CO)CC2`, for which the z-score was -0.878 (inactive) in test [1]; 0.965 (inactive) in [3]; 0.308 (inactive) in [4]; -0.119 (inactive) in test [5]; 0.728 (inactive) in test [6]; -0.638 in test [7]. Moreover, the z-score is 0.0368 (inactive) in test [8], 0.338 (inactive) in [9] and 0.282 in test [10]. In addition, in test [2], the composite z-score was -0.0954.
For `C[C@]1(C(=O)NC2CC2)c2ccccc2C(=O)N(Cc2ccccc2)[C@H]1c1ccc(CO)cc1`, the z-score in test [1] is 2.07 (inactive); in test [3] it was 2.84 (inactive); in test [4] it was 0.17 (inactive); in test [5], 0.475 (inactive); in test [6] it was -0.779 (inactive); in [7], 2.26. For the same molecule, the z-score in test [8] is -0.148 (inactive); in [9], -1.55 (inactive); in [10], -0.249. The molecule further had a composite z-score in test [2] of -0.147.

These data come from PubChem BioAssay.
